In the library only some 11% were active in any assay of this set; here they are far more common.
PNC inhibitor: High Content Assay for Compounds that inhibit the Assembly of the Perinucleolar Compartment; PC3M PTB-GFP, PNC prevalence imaging, 16 h; stronger effect = lower value; activity change (PNC), negative = inhibition, % at 10 µM; 3.1% of 140,000 active;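 active means readout at or below -70, meaning at least 70% loss of cells showing the perinucleolar compartment, a nuclear body marking cancer cells; inconclusive means readout between -30 and a set limit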;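 further: plate controls were DMSO wells for no effect and camptothecin positive control wells for full effect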
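PC3M cells stably expressing PTB-GFP, 750–1000 cells/well, treated 16 h at 37 °C with compound (23 nl of library stock), in duplicate. After paraformaldehyde fixation and Hoechst stain, imaged at 20x; PNC prevalence scored by image analysis.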
HPGD block: qHTS Assay for Inhibitors of HPGD (15-Hydroxyprostaglandin Dehydrogenase); 4.3% of 150,000 active; 15-hydroxyprostaglandin dehydrogenase [NAD(+)] (Homo sapiens), P15428; purified HPGD, NADH fluorescence kinetic, PGE2 substrate; AID 894, 2007; Potency, µM, without a hit: at the highest dose activity change, negative = inhibition, most hits filed as inhibitors; further: potency means the concentration at half of the fitted maximal effect
Target sequence (P15428 whole entry, looked up): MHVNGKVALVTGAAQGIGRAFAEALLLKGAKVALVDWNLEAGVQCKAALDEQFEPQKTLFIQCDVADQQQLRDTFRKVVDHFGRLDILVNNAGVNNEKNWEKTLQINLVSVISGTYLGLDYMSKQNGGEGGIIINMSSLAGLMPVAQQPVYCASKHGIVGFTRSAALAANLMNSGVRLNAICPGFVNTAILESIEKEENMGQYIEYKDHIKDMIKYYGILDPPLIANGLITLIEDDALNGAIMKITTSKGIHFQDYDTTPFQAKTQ
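NADH formation kinetics: reaction with 30 uM PGE2 and 1 mM NAD+ (final), 20 nM enzyme, Tris-HCl pH 8 with Tween 20, after 15 min compound preincubation at room temperature. Fluorescence change, last versus first of five reads.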
KDM4E inh: qHTS Assay for Inhibitors of Human Jumonji Domain Containing 2E (JMJD2E); Potency, µM (series often up to 57.1 µM), inactives show at the top dose activity change, negative = inhibition, hits mostly inhibitors; 1.6% of 230,000 active; AID 2147, 2009; JMJD2E catalytic domain, FDH-coupled NADH fluorescence (FDH is formaldehyde dehydrogenase); Lysine-specific demethylase 4E (Homo sapiens), B2RXH2;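 further: potency means the concentration at half of the fitted maximal effect; 0% = wells with enzyme and -100% = buffer wells without enzyme; nearly all actives have a fitted effect of over 50% in size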
ALDH1A1 block: qHTS Assay for Inhibitors of Aldehyde Dehydrogenase 1 (ALDH1A1); AID 1030, 2008; Aldehyde dehydrogenase 1A1 (Homo sapiens), P00352; Purified ALDH1A1, NADH fluorescence, propionaldehyde substrate; Potency, µM (doses to about 75.3 µM), for inactives: top-dose activity, negative = inhibition, most hits filed as inhibitors; 7.3% of 220,000 active;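 further: potency means the concentration at half of the fitted maximal effect; plate controls were no enzyme wells and a reference inhibitor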
The depositor's hits bear a star; u = inconclusive; x = no result shown; ! = a repeat was not active; [ ] = dose if it differs, or a comment. Unless noted, the call rests on the fitted dose curve; in most records, active means well fitted inhibition curve with a large enough effect (not every such curve was filed as active); inconclusive means small, poorly fitted or top-dose-only effect, or another doubt; inactive means no such curve, though single readings can be large or run the other way. Unless noted, on the % scale 0 is the no-effect control and ±100 the full control effect.

SMILES | PNC inhibitor | HPGD block | KDM4E inh | ALDH1A1 block
C[C@@H](C(=O)NCc1cccc2ccccc12)[C@H]1C[C@]1(C)[C@H](NC(=O)OCc1ccccc1)c1ccccc1 | x | u | -10.8% | u
COC(=O)CC1Oc2cc3oc4c5ccccc5oc(=O)c4c3cc2O1 (centres undefined) | x | -17.8% | u | u
CCOCCOC(=O)c1[nH]c2c(c1C)C(=O)CC(c1ccc(N(C)C)cc1)C2 (centres undefined) | -25.3 | -12.3% | -0.3% | 12.6µM*
CC1CCCN(c2nc3c(c(=O)n(C)c(=O)n3C)n2Cc2ccccc2)C1 (centres undefined) | 0.7 | -6.1% | 0.7% | 1.78µM*
Cc1noc(C)c1C(=O)N1CCCc2ccccc21 | 26.4 | -25.7% | -6.7% | 25.1µM*
CCCCC(=O)OCC(=O)c1[nH]c(C)c(C(=O)OCC)c1C | 5.5 | -6.2% | 0.7% | 9.0%
CC1=CC(C)(C)Nc2ccc(OC(=O)CN3C(=O)c4ccccc4C3=O)cc21 | -25.2 | u | -0.5% | u
COc1ccccc1Cn1c(=S)[nH]c2cc(C(=O)NCCN3CCOCC3)ccc2c1=O | u | x | 4.8% | 20µM*
O=C(c1cnn(-c2ccccc2)c1)c1ccccc1O | -28.9 | 12.6µM* | -4.1% | -2.3%
Cn1c(=O)c(CCc2ccccc2)nc2cnc(OCc3ccccc3)nc21 | x | x | x | 11.2µM*
CCCCNc1ccc(S(N)(=O)=O)cc1[N+](=O)[O-] | -112.8* | -3.9% | 3.1% | 13.9%
C[C@@]12C[C@H](O)C3[C@H](CCC4=CC(=O)CC[C@]43C)[C@H]1CC[C@@H]2c1csc(N)n1 (some centres undefined) | x | -3.2% | x | 2µM*
S=c1[nH]nc(Nc2cccc3ccccc23)s1 | x | x | 25.1µM* | x
CCC1CCCCN1C(=O)COC(=O)c1cc(Br)ccc1Cl (centres undefined) | x | x | -0.2% | u
O=C(CSc1nc2ccccc2o1)N1CCN(C(=O)c2ccco2)CC1 | -21.2 | -12.7% | 2.3% | 12.6µM*
Cc1cc(S(=O)(=O)N(Cc2ccccc2)Cc2ccc(N(C)C)cc2)ccc1-n1cnnn1 | -118.9* | -3.8% | 4.3% | u
CC(C)CCN1C(=O)c2ccc(C(=O)NCc3ccco3)cc2C1=O | u | -16.0% | 7.9% | 11.2µM*
CSc1nc(C)c2c(c1C#N)CCCC2 | u | -20.2% | 0.8% | 25.1µM*
Cc1nn(CCCC(=O)Nc2sc3c(c2C#N)CCC3)c(C)c1[N+](=O)[O-] | 2.5 | 22.4µM* | 4.6% | 2.51µM*
Cc1cc(C)n2c(SCC(=O)Nc3cc(C)on3)nnc2n1 | -100.0* | u | -3.0% | u
Cc1ccc(NC(=O)COC(=O)CNC(=O)c2ccc(Br)cc2)c(C)c1 | u | -16.3% | 1.8% | u
CCc1nnc(NC(=O)C2c3ccccc3Oc3ccccc32)s1 | -24.7 | -6.5% | 3.1% | 3.4%
Clc1ccc(COc2ccccn2)cc1Cl | 6.6 | -4.8% | 5.1% | 16.0%
CN(CC(CC(=O)Nc1nncs1)c1ccccc1)S(=O)(=O)c1ccccc1 (centres undefined) | -19.9 | -4.5% | -8.7% | 8.91µM*
CCCCC/C=C\C/C=C\C/C=C\C/C=C\CCCCCC(N)=O | x | -5.7% | u | -1.8%
SMILES | PNC inhibitor | HPGD block | KDM4E inh | ALDH1A1 block
Cc1nc2ccccc2n1CCCOc1ccccc1 | -104.6* | -4.1% | 1.2% | -6.6%
CC(O)Cn1cnc2c1c(=O)n(C)c(=O)n2C (centres undefined) | -114.6* | -0.3% | -2.1% | 4.6%
CCC(c1nnnn1C1CCCC1)N1CCC(C(N)=O)CC1 (centres undefined) | x | x | -5.1% | u
Cc1cccc(C)c1N=C1NN=C(c2ccccc2F)CS1 | 58.2 | x | -17.2% | -12.2%
CCC(=O)N(Cc1cc(=O)[nH]c2ccccc12)c1cccc(C)c1 | 2.0 | u | -27.1% | 39.8µM*
Cc1ccc(C2C(C(=O)c3cc4ccccc4o3)=C(O)C(=O)N2CCN2CCOCC2)o1 (centres undefined) | -5.4 | -24.2% | u | 14.1µM*
COc1ccc(C(=O)/C=C/c2ccccc2)c(OC)c1 | x | x | -9.1% | -10.5%
Cc1cc(C)c2cc(CN(CCO)Cc3nnnn3Cc3ccccc3)c(=O)[nH]c2c1 | -2.8 | -3.3% | -7.6% | 5.01µM*
S=C1NCCc2ccccc2C1c1ccccc1Cl (centres undefined) | 28.3 | -6.9% | 5.6% | 6.1%
Cc1cc(NC(=O)c2cc(-c3ccccn3)nc3ccccc23)no1 | -2.7 | -3.9% | -7.4% | -8.2%
Cc1cccc(NC(=S)NC2CC3C=CC2C3)c1 (centres undefined) | x | x | 5.4% | x
